For 35 compounds, cell viability results are on record in the supplement of paper PMC8773631.

Molecules are shown by their SMILES. Where a name gives a salt, the structure may show the parent alone. ± gives the uncertainty stated by the source.

In general, cell viability refers to a read-out of living cells in per cent, often relative to untreated cells.

The subject of this assay is NCC-MFS5-C1. Nature of the assay: cell viability relative to DMSO control; higher = less growth inhibition. The conditions noted are these: 10 µM; treatment time: 3 days. The method, then:
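NCC-MFS5-C1 myxofibrosarcoma cells (1x10^4 per well, 384-well) were treated on day 2 with 10 µM of each drug. On day 5, viability was read by CCK-8 absorbance at 450 nm and normalised to the DMSO control (%), n = 2.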
Regarding `O=C(CCBr)N1CCN(C(=O)CCBr)CC1` [Pipobroman-D8], the cell viability was determined as 108 ± 6.2%.

For `C#Cc1cccc(Nc2ncnc3cc(OCCOC)c(OCCO)cc23)c1`, the cell viability was determined as 92.2 ± 1.8%.

For `CN(C)C/C=C/C(=O)Nc1cc2c(Nc3ccc(F)c(Cl)c3)ncnc2cc1O[C@H]1CCOC1` [Afatinib (BIBW2992)], the cell viability was 9.65 ± 4.3%.

For the compound `C#Cc1cccc(Nc2ncnc3cc(OCCOC)c(OCCOC)cc23)c1` [Erlotinib], the cell viability stood at 81.7 ± 5.8%.

In the case of `Cc1ccc(S(=O)(=O)Nc2nc3ccccc3nc2Nc2ccc3nsnc3c2)cc1` [XL147 analog], the cell viability worked out at 84.5 ± 6%.

For the compound `CN1c2cc(O)c(N=NC(N)=O)cc2CC1S(=O)(=O)O` (stereo not given) [Carbazochrome sodium sulfonate (AC-17)], the cell viability was determined as 78.6 ± 7.6%.

For the compound `N#CC1(c2ccc(NC(=O)c3cccnc3NCc3ccncc3)cc2)CCCC1` [Apatinib], the cell viability was 80.9 ± 2%.

With `COc1cc([C@@H]2c3cc4c(cc3[C@@H](O[C@@H]3O[C@@H]5CO[C@@H](c6cccs6)O[C@H]5[C@H](O)[C@H]3O)[C@H]3COC(=O)[C@H]23)OCO4)cc(OC)c1O` [Teniposide], the cell viability is 76.7 ± 4.4%.

Turning to `COc1cc2c(Oc3ccc4[nH]c(C)cc4c3F)ncnc2cc1OCCCN1CCCC1` [Cediranib (AZD2171)], the cell viability was -0.717 ± 0.35%.

`CCCCNC(=O)NS(=O)(=O)c1ccc(C)cc1` [Tolbutamide]: the cell viability came to 82.5 ± 3.6%.

In the case of `COc1cc2nccc(Oc3ccc(NC(=O)NC4CC4)c(Cl)c3)c2cc1C(N)=O` [Lenvatinib (E7080)], the cell viability was found to be 75.4 ± 0.93%.

Consider `CNC(=O)c1ccccc1Sc1ccc2c(/C=C/c3ccccn3)n[nH]c2c1` [Axitinib], for which the cell viability came to 79.1 ± 4.4%.

Take `CO[C@H]1O[C@@H]2O[C@@]3(C)CC[C@H]4[C@H](C)CC[C@@H]([C@H]1C)[C@@]24OO3` [Artemether]: the cell viability amounted to 91.2 ± 4.8%.

For `Cc1ccc(-n2[nH]c(C)c(N=Nc3cccc(-c4cccc(C(=O)O)c4)c3O)c2=O)cc1C` [Eltrombopag Olamine], the cell viability is 111 ± 5.6%.

Take `CNNCc1ccc(C(=O)NC(C)C)cc1` [Procarbazine HCl]: the cell viability came out at 94.3 ± 7.5%.

Consider `CCOc1cc(C(C)(C)C)ccc1C1=N[C@@](C)(c2ccc(Cl)cc2)[C@@](C)(c2ccc(Cl)cc2)N1C(=O)N1CCN(CCCS(C)(=O)=O)CC1`, for which the cell viability was determined as 96 ± 5.5%.

As to `C#CCC(Cc1cnc2nc(N)nc(N)c2n1)c1ccc(C(=O)N[C@@H](CCC(=O)O)C(=O)O)cc1` (stereo not given in full) [Pralatrexate], the cell viability turned out to be 85 ± 4.1%.

Regarding `CN(C)C/C=C/C(=O)Nc1cc2c(Nc3ccc(F)c(Cl)c3)ncnc2cc1O[C@H]1CCOC1` [Afatinib (BIBW2992) Dimaleate], the cell viability came out at 15 ± 7%.

In the case of `O=c1c(-c2ccc(O)cc2)coc2cc(O)cc(O)c12` [Genistein], the cell viability amounted to 81.4 ± 10%.

Consider `CN(Cc1cnc2nc(N)nc(N)c2n1)c1ccc(C(=O)N[C@@H](CCC(=O)O)C(=O)O)cc1` [Methotrexate], for which the cell viability is 80.2 ± 3.6%.

On to `Cn1nnc2c(C(N)=O)ncn2c1=O` [Temozolomide], for which the cell viability was determined as 99.4 ± 23%.

Regarding `Cc1nc(NC(=O)N2CCC[C@H]2C(N)=O)sc1-c1ccnc(C(C)(C)C(F)(F)F)c1` [Alpelisib], the cell viability was 92.6 ± 1%.

Turning to `COc1cc2c(cc1O)CC[C@@H]1[C@@H]2CC[C@]2(C)[C@@H](O)CC[C@@H]12` [2-Methoxyestradiol (2-MeOE2)], the cell viability was 57.5 ± 7.6%.

With `N#Cc1ccc(C(c2ccc(C#N)cc2)n2cncn2)cc1` [Letrozole], the cell viability is 92.3 ± 6.4%.

Take `O=C(O)C1(C(=O)O)CCC1.[NH2-].[NH2-].[Pt+2]` [Carboplatin]: the cell viability was determined as 83.7 ± 2.2%.

For `CC/C(=C(/CC)c1ccc(O)cc1)c1ccc(O)cc1` [Diethylstilbestrol], the cell viability came to 87.8 ± 22%.

`N=C(N)NC(=N)N1CCOCC1` [Moroxydine HCl]: the cell viability worked out at 91.2 ± 3.7%.

Regarding `COc1cc2c(Oc3ccc(NC(=O)C4(C(=O)Nc5ccc(F)cc5)CC4)cc3F)ccnc2cc1OCCCN1CCOCC1`, the cell viability was found to be 7.35 ± 2%.

On to `C=CC(=O)N1CCC(Oc2cc3c(Nc4ccc(Cl)c(Cl)c4F)ncnc3cc2OC)CC1` [Poziotinib (HM781-36B)], for which the cell viability amounted to 68.6 ± 1%.

As for `C=CC[C@@H]1/C=C(\C)C[C@H](C)C[C@H](OC)[C@H]2O[C@@](O)(C(=O)C(=O)N3CCCC[C@H]3C(=O)O[C@H](/C(C)=C/[C@@H]3CC[C@@H](O)[C@H](OC)C3)[C@H](C)[C@@H](O)CC1=O)[C@H](C)C[C@@H]2OC` [Tacrolimus (FK506)], the cell viability is 93.7 ± 7.5%.

Regarding `CC(=O)O[C@H]1C(=O)[C@@]2(C)[C@H]([C@H](OC(=O)c3ccccc3)[C@]3(O)C[C@H](OC(=O)[C@H](O)[C@@H](NC(=O)c4ccccc4)c4ccccc4)C(C)=C1C3(C)C)[C@]1(OC(C)=O)CO[C@@H]1C[C@@H]2O` [Paclitaxel], the cell viability amounted to 53.9 ± 3.3%.

As for `CC(C)(OCc1nn(Cc2ccccc2)c2ccccc12)C(=O)O` [Bindarit], the cell viability is 85.93 ± 0.83%.

As to `CC[C@@]1(O)C(=O)OCc2c1cc1n(c2=O)Cc2cc3c(CN(C)C)c(O)ccc3nc2-1` [Topotecan HCl], the cell viability was 33.3 ± 5.3%.

As for `O=c1[nH]cc(F)c(=O)[nH]1` [Fluorouracil (5-Fluoracil, 5-FU)], the cell viability was found to be 78.9 ± 19%.

For `COc1c2occc2cc2ccc(=O)oc12` [Methoxsalen], the cell viability was found to be 116 ± 22%.
